In PubChem BioAssay:
Active and inactive are the calls of the source.

How the values were obtained:
[1] = binders of probe aFSTL3 on microarray, primary screen, stem cell growth factor project, biochemical, small-molecule microarray, fluorescence 635/667 (AID 1064); details: higher = more signal;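 note: measures binding of the biotinylated anti-FSTL3 antibody to printed compounds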
[2] = binders from COS7 lysate, DM2A8 probe, primary screen, torsin A project, cell lysate, small-molecule microarray, fluorescence 635/667 (AID 1065); details: higher = more signal, COS7 lysate expressing mutant human TOR1A
[3] = binders of probe aFGF2 on microarray, primary screen, stem cell growth factor project, biochemical, small-molecule microarray, fluorescence 635/667 (AID 1067); details: higher = more signal;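 note: measures binding of biotinylated aFGF2 protein to printed compounds on slides; z-score merges feature fluorescence and signal-to-noise across triplicate slides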
[4] = binders of probe aFGF10 on microarray, primary screen, stem cell growth factor project, biochemical, small-molecule microarray, fluorescence 635/667 (AID 1071); details: higher = more signal;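 note: score merges 667 nm spot intensity and signal to noise from triplicate slides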
[5] = biological target: Neurogenic locus notch homolog protein 2 (Homo sapiens) (UniProt Q04721); experiment: Notch2 binders on small-molecule microarrays, primary screen, biochemical, small-molecule microarray, 635 nm fluorescence, stem cell growth factors (AID 1073); details: Notch2 binding, higher = more signal
Sequence of Neurogenic locus notch homolog protein 2 (Homo sapiens) (Q04721 whole entry, looked up, canonical isoform): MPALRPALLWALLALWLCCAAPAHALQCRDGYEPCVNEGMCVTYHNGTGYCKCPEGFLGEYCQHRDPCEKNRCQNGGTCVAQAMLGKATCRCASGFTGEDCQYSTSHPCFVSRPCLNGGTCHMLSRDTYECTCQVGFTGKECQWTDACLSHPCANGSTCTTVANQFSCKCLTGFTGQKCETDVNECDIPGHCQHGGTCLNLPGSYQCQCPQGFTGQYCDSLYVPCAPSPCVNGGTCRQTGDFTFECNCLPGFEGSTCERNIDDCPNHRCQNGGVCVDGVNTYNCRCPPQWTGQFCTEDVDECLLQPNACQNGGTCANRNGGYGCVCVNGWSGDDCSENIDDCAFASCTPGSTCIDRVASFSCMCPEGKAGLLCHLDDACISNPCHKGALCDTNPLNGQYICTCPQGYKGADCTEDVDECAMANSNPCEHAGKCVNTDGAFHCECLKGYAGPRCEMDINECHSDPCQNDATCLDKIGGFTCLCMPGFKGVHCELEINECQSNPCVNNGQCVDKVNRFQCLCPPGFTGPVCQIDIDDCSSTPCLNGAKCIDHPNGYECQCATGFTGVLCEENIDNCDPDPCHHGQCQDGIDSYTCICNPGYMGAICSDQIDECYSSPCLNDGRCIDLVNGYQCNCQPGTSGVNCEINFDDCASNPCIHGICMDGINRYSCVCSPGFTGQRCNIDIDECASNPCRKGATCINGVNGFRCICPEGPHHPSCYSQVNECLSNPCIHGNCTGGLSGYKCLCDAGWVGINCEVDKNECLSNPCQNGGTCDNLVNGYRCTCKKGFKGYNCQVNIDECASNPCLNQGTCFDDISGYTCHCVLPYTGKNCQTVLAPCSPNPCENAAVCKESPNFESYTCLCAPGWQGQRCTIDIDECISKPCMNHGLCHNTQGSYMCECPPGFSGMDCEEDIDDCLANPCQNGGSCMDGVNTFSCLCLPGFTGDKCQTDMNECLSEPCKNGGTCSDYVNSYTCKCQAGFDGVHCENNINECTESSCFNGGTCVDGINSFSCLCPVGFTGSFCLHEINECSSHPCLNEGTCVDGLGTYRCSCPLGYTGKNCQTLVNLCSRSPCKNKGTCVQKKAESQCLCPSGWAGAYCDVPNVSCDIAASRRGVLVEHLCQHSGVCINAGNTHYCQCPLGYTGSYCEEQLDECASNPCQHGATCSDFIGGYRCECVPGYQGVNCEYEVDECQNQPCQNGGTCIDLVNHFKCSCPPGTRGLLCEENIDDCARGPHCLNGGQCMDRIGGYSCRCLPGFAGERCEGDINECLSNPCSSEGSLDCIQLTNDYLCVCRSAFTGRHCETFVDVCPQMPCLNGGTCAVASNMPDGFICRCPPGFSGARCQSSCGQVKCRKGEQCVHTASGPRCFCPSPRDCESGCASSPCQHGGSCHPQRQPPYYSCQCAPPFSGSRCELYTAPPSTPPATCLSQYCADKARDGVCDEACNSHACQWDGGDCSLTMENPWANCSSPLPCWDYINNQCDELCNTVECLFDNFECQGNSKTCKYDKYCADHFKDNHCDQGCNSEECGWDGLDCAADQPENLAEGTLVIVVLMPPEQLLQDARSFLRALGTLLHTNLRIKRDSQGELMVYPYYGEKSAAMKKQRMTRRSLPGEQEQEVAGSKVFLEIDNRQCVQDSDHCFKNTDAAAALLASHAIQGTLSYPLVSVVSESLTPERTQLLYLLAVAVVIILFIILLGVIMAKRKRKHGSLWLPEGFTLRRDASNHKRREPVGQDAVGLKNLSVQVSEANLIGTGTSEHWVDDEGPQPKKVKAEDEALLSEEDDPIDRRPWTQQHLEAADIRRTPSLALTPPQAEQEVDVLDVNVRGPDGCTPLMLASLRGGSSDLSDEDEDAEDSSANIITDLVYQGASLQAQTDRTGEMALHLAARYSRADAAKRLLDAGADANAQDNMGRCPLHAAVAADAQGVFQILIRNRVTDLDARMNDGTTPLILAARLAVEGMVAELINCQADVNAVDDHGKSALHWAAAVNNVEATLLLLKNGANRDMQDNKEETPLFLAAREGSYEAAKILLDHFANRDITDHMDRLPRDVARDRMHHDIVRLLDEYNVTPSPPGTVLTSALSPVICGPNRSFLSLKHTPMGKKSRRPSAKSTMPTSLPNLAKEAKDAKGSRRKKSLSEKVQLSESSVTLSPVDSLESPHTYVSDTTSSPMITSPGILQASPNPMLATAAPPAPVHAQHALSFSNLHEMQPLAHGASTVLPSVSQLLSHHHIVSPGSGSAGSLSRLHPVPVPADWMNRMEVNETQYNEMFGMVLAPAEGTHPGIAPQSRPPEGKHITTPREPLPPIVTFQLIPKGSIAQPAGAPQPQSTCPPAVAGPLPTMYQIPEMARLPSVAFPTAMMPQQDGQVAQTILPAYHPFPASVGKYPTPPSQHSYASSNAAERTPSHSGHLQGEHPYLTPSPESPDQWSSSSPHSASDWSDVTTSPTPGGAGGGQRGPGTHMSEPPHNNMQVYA

[6] = biological target: Pro-neuregulin-1, membrane-bound isoform (Homo sapiens) (UniProt Q02297); experiment: NRG1 binders on small-molecule microarrays, primary screen, psychiatric disease protein project, biochemical, small-molecule microarray, fluorescence 635/667 (AID 1075); details: NRG1 binding, 635 nm fluorescence, higher = more signal;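 note: score combines 667 nm spot fluorescence with signal to noise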
Sequence of Pro-neuregulin-1, membrane-bound isoform (Homo sapiens) (Q02297 whole entry, looked up, the tested form may be a part, canonical isoform): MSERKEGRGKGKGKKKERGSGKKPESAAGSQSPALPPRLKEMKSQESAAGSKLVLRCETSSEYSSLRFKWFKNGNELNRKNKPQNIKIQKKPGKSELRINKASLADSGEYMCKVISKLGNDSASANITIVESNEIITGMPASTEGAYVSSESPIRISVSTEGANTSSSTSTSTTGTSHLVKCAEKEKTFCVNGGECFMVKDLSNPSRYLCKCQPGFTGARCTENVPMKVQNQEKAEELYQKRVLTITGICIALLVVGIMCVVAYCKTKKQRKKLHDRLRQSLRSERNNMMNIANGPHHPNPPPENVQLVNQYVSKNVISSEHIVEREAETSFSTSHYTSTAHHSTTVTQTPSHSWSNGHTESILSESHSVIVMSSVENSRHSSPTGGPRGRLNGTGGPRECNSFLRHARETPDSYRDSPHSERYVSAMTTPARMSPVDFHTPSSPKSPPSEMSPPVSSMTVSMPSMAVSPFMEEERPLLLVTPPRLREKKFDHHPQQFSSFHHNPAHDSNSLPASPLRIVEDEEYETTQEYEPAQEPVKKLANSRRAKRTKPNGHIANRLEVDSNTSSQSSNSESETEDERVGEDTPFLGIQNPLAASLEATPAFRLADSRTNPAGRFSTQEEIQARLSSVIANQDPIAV

[7] = system: Neuregulin-1 EGF-like domain; experiment: binders of neuregulin-1 EGF-like domain, primary screen, biochemical, small-molecule microarray, 635 nm fluorescence (AID 1081); details: small-molecule microarray binding, higher = more signal;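 note: binding of the protein to compounds printed on small-molecule microarray slides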
[8] = FRG1 promoter luciferase signal modulators, primary screen, FRG1 inhibition for FSHD, cell-based, C2C12 myotubes, firefly/Renilla luciferase, luminescence (AID 1084); details: higher = more signal, called active from +8 up or from −8 down
[9] = binders of probe aFST on microarray, primary screen, stem cell growth factor project, biochemical, small-molecule microarray, fluorescence 635/667 (AID 1086); details: higher = more signal;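 note: score merges 667 nm fluorescence with signal-to-noise of each printed compound spot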
[10] = binders of probe aHhip on microarray, primary screen, stem cell growth factor project, biochemical, small-molecule microarray, fluorescence 635/667 (AID 1087); details: higher = more signal;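 note: score merges spot fluorescence at 667nm with spot signal to noise ratio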
[11] = system: PRMT1 (protein arginine N-methyltransferase 1); experiment: PRMT1 binders on small-molecule microarrays, primary screen, biochemical, small-molecule microarray, 635 nm fluorescence (AID 1088); details: small-molecule microarray binding, higher = more signal;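 note: binding of Prmt1 protein to compounds spotted on small-molecule microarray slides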
[12] = yeast growth modulation, basal conditions, primary screen, YJM789 clinical isolate, OD600, 24 h (AID 1089);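 note: growth of clinical yeast isolate S. cerevisiae YJM 789 seeded 1000 cells per well; test concentration not given here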; details: S. cerevisiae YJM789 growth, higher = more signal, called active from +8 up or from −8 down
[13] = fission yeast growth modulation, primary screen, strain 972, OD600, 24 h, no modulator (AID 1090);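 note: basal condition with compound alone and no growth modifier present; test concentration not given here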; details: S. pombe 972 growth, higher = more signal, called active from +8 up or from −8 down
[14] = S. cerevisiae growth modulation with rapamycin, primary screen, strain BY4716, OD600, 96 h (AID 1091); details: higher = more signal, called active from +8 up or from −8 down; note: test concentration not given here
[15] = biological target: Torsin-1A-interacting protein 2 (Homo sapiens) (UniProt Q8NFQ8); experiment: LULL1 binders on small-molecule microarray, primary screen, cell lysate, human LULL1 lysate, 635/667 nm fluorescence (AID 1092); details: hLULL1 lysate binding, 635 nm fluorescence, higher = more signal;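 note: probe is lysate of COS7 cells overexpressing human LULL1; score merges per-feature 667 nm fluorescence with signal-to-noise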
Sequence of Torsin-1A-interacting protein 2 (Homo sapiens) (Q8NFQ8 whole entry, looked up): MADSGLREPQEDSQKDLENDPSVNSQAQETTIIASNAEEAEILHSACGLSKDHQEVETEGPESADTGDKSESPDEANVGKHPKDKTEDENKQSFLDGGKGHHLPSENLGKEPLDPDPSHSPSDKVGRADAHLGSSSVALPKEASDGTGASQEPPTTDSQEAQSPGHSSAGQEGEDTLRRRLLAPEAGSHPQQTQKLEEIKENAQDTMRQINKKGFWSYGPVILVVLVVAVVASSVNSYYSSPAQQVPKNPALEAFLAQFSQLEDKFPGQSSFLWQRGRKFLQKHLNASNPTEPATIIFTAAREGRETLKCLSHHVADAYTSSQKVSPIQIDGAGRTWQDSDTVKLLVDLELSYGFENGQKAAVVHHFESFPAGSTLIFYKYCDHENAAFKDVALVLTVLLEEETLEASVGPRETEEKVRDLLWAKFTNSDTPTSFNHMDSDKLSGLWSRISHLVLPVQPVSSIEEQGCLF

[16] = E. coli growth modulation, two-sided OD650, primary screen, E. coli filamentation project, strain DRC41, 24 h (AID 1093); details: OD650, 24 h, higher = more signal, called active from +8 up or from −8 down;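 note: MC1000 strain lacking acrAB efflux and sulA so SOS filamentation is blocked; test concentration not given here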
[17] = small-molecule microarray binders of probe aLefty2, primary screen, biochemical, biotinylated probe, 635/667 nm fluorescence (AID 1094); details: higher = more signal;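 note: score merges spot fluorescence near 667 nm with spot signal-to-noise ratio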
[18] = system: Noggin (protein binding on small-molecule microarray); experiment: Noggin binders on small-molecule microarray, primary screen, biochemical, 635/667 nm fluorescence (AID 1095); details: 635 nm fluorescence, higher = more signal;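 note: score merges 667 nm feature fluorescence with signal to noise over triplicate slides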
[19] = biological target: Neurogenic locus notch homolog protein 3 (Homo sapiens) (UniProt Q9UM47); experiment: NOTCH3 binders on small-molecule microarray, primary screen, biochemical, 635/667 nm fluorescence (AID 1096); details: NOTCH3 binding, 635 nm fluorescence, higher = more signal
[20] = small-molecule microarray binders of probe aEGFR, primary screen, biochemical, biotinylated probe, 635/667 nm fluorescence (AID 1097); details: higher = more signal;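 note: probe is a biotinylated anti-EGFR antibody binding compounds printed on slides; score combines fluorescence near 667 nm and signal to noise of each spot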

Row | Compound | composite z-score [1] | composite z-score [2] | composite z-score [3] | composite z-score [4] | composite z-score [5] | composite z-score [6] | composite z-score [7] | z-score [8] | composite z-score [9] | composite z-score [10] | composite z-score [11] | z-score [12] | z-score [13] | z-score [14] | composite z-score [15] | z-score [16] | composite z-score [17] | composite z-score [18] | composite z-score [19] | composite z-score [20]
1 | CC(C)[Si](OCC[C@H]1O[C@]2(C(=O)N(Cc3ccccc3)c3ccccc32)[C@@H](C)[C@@H]1[Si](C)(C)O)(C(C)C)C(C)C | -0.143 | -0.149 | -0.25 | 0.164 | -0.0407 | 0.676 | -0.0474 | 0.562 (inactive) | 0.292 | 0.0373 | 0.489 | 1.11 (inactive) | -0.259 (inactive) | 1.24 (inactive) | 0.414 | 1.05 (inactive) | -0.149 | -0.139 | -0.0636 | -0.109
2 | Cc1ccc(S[C@]2(C(=O)NC(C)C)CC(=O)N(C3Cc4ccccc4C3)[C@@H]2c2ccc(CO)cc2)cc1 | -0.796 | 0.172 | -0.148 | 0.301 | -0.586 | 1.42 | 0.62 | -2.74 (inactive) | -0.554 | -0.292 | 1.53 | 0.106 (inactive) | -1.65 (inactive) | -0.517 (inactive) | 2.95 | -2.16 (inactive) | -0.222 | -0.0057 | 0.506 | -0.308
3 | COCCOC(=O)N1C(=O)[C@@]2(c3cc(C#CCCO)ccc31)[C@H](c1ccc(O)cc1)N1[C@H](c3ccccc3)[C@H](c3ccccc3)OC(=O)[C@H]1[C@@H]2C(=O)Nc1nc2ccccc2s1 | -0.243 | 0.184 | 0.0644 | 0.892 | 1.25 | 0.227 | 1.15 | -0.205 (inactive) | 0.293 | -0.16 | 1.55 | -0.123 (inactive) | -0.239 (inactive) | 0.691 (inactive) | 2.84 | 1.74 (inactive) | -0.0283 | 1.39 | 1.09 | 0.0082
4 | C=C(C(=O)CC[C@H](OC(=O)c1ccccc1-c1ccccc1C(=O)O)c1ccc(CO)o1)C(C)C | -0.547 | -0.113 | -0.0974 | 0.959 | -0.0673 | 1.25 | 1.33 | 0.112 (inactive) | 0.0357 | -0.0645 | 1.33 | 1.44 (inactive) | -0.197 (inactive) | 0.782 (inactive) | 0.662 | -0.309 (inactive) | -0.19 | 1.67 | 0.951 | -0.101
5 | [N-]=[N+]=NCc1ccccc1C[C@]1(C(N)=O)N=C(c2ccc(OCCCO)cc2)O[C@H]1c1ccccc1CN=[N+]=[N-] | 1.15 | 1.14 | 0.128 | 0.616 | 1.09 | 1.74 | 1 | -1.55 (inactive) | 0.823 | -0.3 | 1.32 | -2.38 (inactive) | -2.11 (inactive) | -0.525 (inactive) | 3 | -0.0236 (inactive) | 0.544 | 0.0263 | 0.904 | 0.145
6 | CO[C@@H]1COC(=O)CC=C[C@H](C)COC(=O)[C@H](Cc2ccccc2)NC(=O)CC=C[C@H]1C | -1.68 | 1.69 | -0.265 | -0.416 | -1.04 | -0.409 | 0.517 | -0.533 (inactive) | -0.515 | -0.179 | 1.48 | -0.346 (inactive) | -0.867 (inactive) | -1.61 (inactive) | -0.844 | -0.0298 (inactive) | -0.399 | 1.6 | 0.202 | -0.0773
